Common to all, as to assay: NCI-60 one-dose screen, 48 h (100 = growth as untreated, 0 = no growth, -100 = all killed)
Common to all, as to details: 10 µM

Experiment [1] has as its system HCT-15 colon.
Experiment [2] relates to HT29 colon.
Experiment [3] deals with SNB-75 CNS.
Experiment [4] concerns SNB-19 CNS.
Experiment [5] deals with U251 CNS.
For experiment [6], the system named is PC-3 prostate.
The test system of experiment [7] is SK-MEL-5 melanoma.
Experiment [8] has as its system UACC-62 melanoma.
The test system of experiment [9] is LOX IMVI melanoma.
The test system of experiment [10] is SK-MEL-28 melanoma.

The panel holds about 83,000 compounds, 20% with a hit somewhere; the sample as a whole holds those more often.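 Growth was measured after 48 h exposure to one concentration of compound in 96-well plates. Values under 10 count as active.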 Values without a mark were called inactive. The source made the active and inactive calls.

`COc1cc(NC(=O)Nc2cnc(Nc3ccc(N4CCOCC4)cc3)nc2Oc2cccc(OC)c2)cc(OC)c1`: the growth in experiment [1] is 81.9%; in experiment [2], 37.2%; in [3] it was 9.13% (active); in experiment [4] it was 66.6%; in [5] it was 22%; in experiment [6] it was 47.5%. The growth in experiment [7] was -19.9% (active); in experiment [8], 22.8%; in experiment [9] it was 33.3%; in experiment [10] it was 32.2%.
Regarding `CC(C)=CCC/C(C)=C/CC/C(C)=C/CC/C=C(\C)CC/C=C(\C)CCC(=O)Nc1ccn(C2OC(CO)C(O)C2(F)F)c(=O)n1` (stereo not given), the growth in experiment [1] is 50.9%; in [2], 36.2%; in experiment [3], 4.15% (active); in experiment [4], 23.4%; in experiment [5] it was 20.5%; in [6] it was 37.2%. Moreover, the growth in experiment [7] is -63.4% (active); in experiment [8], 22%; in experiment [9], 5.76% (active); in [10], 60%.
Turning to `CC(=O)[C@H]1CC[C@]2(C)[C@@H]1CC[C@@H]1[C@@]3(C)CC(CCC#N)(CCC#N)C(=O)C(C)(C)[C@@H]3CC[C@]12C`, the growth in [1] was 100%; in experiment [2] it was 98.8%; in [3], 84.5%; in experiment [4], 93.7%; in [5] it was 102%; in experiment [6], 93.8%. The growth is 86.6% in experiment [7], 82.4% in experiment [8], 94.1% in experiment [9] and 93.9% in experiment [10].
Consider `Cc1ccc(NC(=S)NNC(=S)Nc2ccc(C)cc2)cc1`, for which the growth in [1] is 44.1%; in experiment [2] it was 82.6%; in experiment [3], 40.2%; in experiment [4], 65.4%; in [5] it was 56.8%; in [6], 77.2%. For the same compound, the growth in [7] was 55.6%; in [8], 48.2%; in experiment [9], 75.3%; in experiment [10], 70.8%.
As to `NS(=O)(=O)Oc1ccc2c(ccn2C(=O)C23CC4CC(CC(C4)C2)C3)c1`, the growth in experiment [1] is 110%; in experiment [2], 102%; in experiment [3], 117%; in [4], 98.5%; in experiment [5], 99.2%; in experiment [6], 103%. Besides, the growth in experiment [7] was 95%; in experiment [8], 98.8%; in experiment [9], 98.8%; in experiment [10], 101%.
On to `Clc1ccc(C2=NN=C3C(Cc4ccccc4)=Nc4ccccc4N3C2)cc1`, for which the growth in experiment [1] was 68.6%; in experiment [2] it was 84.6%; in experiment [3], 98.5%; in [4], 93.3%; in experiment [5], 62.1%; in [6] it was 65.1%. Moreover, the growth in experiment [7] was 80.3%; in [8], 79.6%; in experiment [9], 65.2%; in [10], 83.4%.
Take `CCc1c2c(nc3ccc(OC(=O)N4CCC(N5CCCCC5)CC4)cc13)-c1cc3c(c(=O)n1C2)COC(=O)[C@]3(O)CC`: the growth in [1] was 53.1%; in [2] it was 28.8%; in experiment [3] it was -5.06% (active); in experiment [4] it was 26%; in experiment [5], 13.6%; in experiment [6] it was 40.9%. The growth in experiment [7] was -11.9% (active); in [8], 17.9%; in experiment [9], 4.61% (active); in [10], 67%.
In the case of `CC1/C=C/C=C/C=C/C=C/C=C/C=C/C=C/C(O[C@@H]2O[C@H](C)[C@H](O)[C@@H](O)[C@@H]2N)CC(O)C(C(=O)O)C(O)CC(=O)CC(O)CC(O)CC(O)CC(=O)CCCC(=O)CC(=O)OC1C(C)CC(C)C(O)CC(=O)c1ccc(N)cc1` (stereo not given in full), the growth is -95.5% (active) in [1]; -76.7% (active) in [2]; -96.6% (active) in experiment [3]; -99% (active) in experiment [4]; -100% (active) in [5]; -95.7% (active) in experiment [6]. The growth in experiment [7] is -99% (active); in experiment [8], -98.7% (active); in experiment [9], -96.9% (active); in experiment [10], -94.3% (active).
Turning to `C=C1CCC2(C#N)[C@H]3[C@H](CC[C@@H]2C)[C@@H](C)C[C@@H](CC(C)(C)NC(=O)CN2CCC2=O)[C@H]13` (stereo not given in full), the growth in experiment [1] is 47.3%; in experiment [2], 75.6%; in [3], 57.4%; in [4], 40.2%; in [5] it was 33.6%; in [6], 17.8%. For the same compound, the growth is 27.4% in experiment [7], 48.5% in experiment [8], 54.2% in experiment [9] and 73.9% in [10].
For the compound `OCCn1cccn1`, the growth was 98.6% in [1]; 104% in experiment [2]; 109% in experiment [3]; 113% in experiment [4]; 101% in experiment [5]; 100% in experiment [6]. Besides, the growth in experiment [7] was 99%; in [8], 114%; in experiment [9], 96.3%; in experiment [10] it was 117%.
For the compound `O=C(CSc1nnc(-c2ccc(Cl)cc2)o1)Nc1ccc(C(=O)/C=C/c2ccc(Cl)cc2)cc1`, the growth was 107% in experiment [1]; 99% in experiment [2]; 98.1% in experiment [3]; 94.6% in experiment [4]; 104% in experiment [5]; 92.8% in [6]. Moreover, the growth in experiment [7] was 94.1%; in [8], 87.6%; in [9], 98%; in experiment [10], 110%.
On to `Nc1nccc(OCCO)n1`, for which the growth was 98.4% in [1]; 88.3% in experiment [2]; 89.5% in experiment [3]; 101% in experiment [4]; 107% in experiment [5]; 103% in [6]. The growth is 99.2% in [7], 106% in [8], 97.5% in experiment [9] and 112% in experiment [10].
On to `CC(=O)O[C@@]12CO[C@@H]1C[C@H](O)[C@@]1(C)C(=O)[C@H](O)C3=C(C)[C@@H](OC(=O)[C@H](O)[C@@H](NC(=O)OC(C)(C)C)c4ccccc4)C[C@@](O)([C@@H](OC(=O)c4ccccc4)C12)C3(C)C` (stereo not given in full), for which the growth in experiment [1] was 16.5%; in experiment [2], 6.02% (active); in experiment [3], -2.3% (active); in [4] it was 37.8%; in experiment [5], 24.2%; in [6], 31.7%. For the same compound, the growth in [7] was 28.6%; in experiment [8] it was 52.5%; in experiment [9] it was 44.6%; in [10], 77.9%.

The values are drawn from PubChem BioAssay (NCI).
